# Laboratory results: PubChem BioAssay AID435006 (Sanford-Burnham Center for Chemical Genomics, 2010)
# Screen size: about 1,300 compounds; about 1,100 (85%) were called active. No stated cut-off is given here; in the data, active means inhibition above about 48%; inactive means the rest. The set was probably picked from earlier hits. These entries were drawn from the full list.
# Test: yeast-expressed human NALP3 blockade – luminescence, single concentration, confirmation (AID 435006)
# Settings: yeast expressing human NALP3, luminescence; at 10 µM; hits give high values
row,Structure (SMILES),inhibition
1,Cc1ccc(-c2nc3ccccc3c(=O)n2-c2ccc(Br)cn2)cc1,73.3% (active)
2,Cc1cc2ccccn2c1C(C[N+](=O)[O-])c1c(F)cccc1Cl (stereo unspecified),72.8% (active)
3,O=C1/C(=C\c2ccc3c(c2)OCO3)N2CCC1CC2,59.5% (active)
4,C[C@]12CCC3C(CC[C@H]4C[C@@H](O)CC[C@]34C)C1CC[C@@H]2O (stereo partly specified),57.9% (active)
5,CCCCCCCCCCCCn1ccc(=N)cc1,82.9% (active)
6,C[C@]12CCC3C(CC[C@H]4C[C@@H](O)CC[C@]34C)C1C[C@@H](O)[C@H]2O (stereo partly specified),53% (active)
